# Test results from PubChem BioAssay AID1159580 (chemical genetic matrix, 2015).
# Where “and” joins values, the source holds several entries; their conditions need not be identical. Equal entries are not always repeated. About 2,000 (36%) of roughly 5,500 compounds were called active. Inconclusive results (about 18%) are left out. The list shows a part of the results. A number with no mark means an inactive call. Cut-off read from the data, not from the text of the source: active = normalized growth mostly below about 0.91 (no sharp cut-off); inconclusive = no clear call, values can overlap the other calls; inactive = mostly above about 0.92.
# Experiment: chemical genetic growth profiling, strain panel (AID 1159580);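 note: tested at 20 µM; growth read once vehicle control cultures reached saturation at 30 °C; 1 = growth at the plate median or of vehicle wells; lower values mean less growth of the strain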
# Conditions: S. cerevisiae deletion strains, growth OD
structure (smiles),measurement,setting,value
CC1(C)CC[C@]2(C(=O)O)CC[C@]3(C)C(=CCC4[C@@]5(C)CC[C@@H](O)C(C)(C)C5CC[C@]43C)C2C1 (stereo partly drawn),normalized growth,"locus YAL021C, strain ccr4, active compounds read low",1.02
same,normalized growth,"locus YAL026C, strain drs2, active compounds read low",1.01
same,normalized growth,"locus YAL030W, strain snc1, active compounds read low",1.03
same,normalized growth,"locus YBL061C, strain skt5, active compounds read low",1.01
same,normalized growth,"locus YBR009C, strain hhf1, active compounds read low",0.995
same,normalized growth,"locus YBR021W, strain FUR4, active compounds read low",1.02
same,normalized growth,"locus YBR023C, strain chs3, active compounds read low",1.01
same,normalized growth,"locus YBR171W, strain sec66, active compounds read low",1.05
same,normalized growth,"locus YBR229C, strain ROT2, active compounds read low",1.01
same,normalized growth,"locus YBR231C, strain swc5, active compounds read low",1.02
same,normalized growth,"locus YBR279W, strain paf1, active compounds read low",1.01
same,normalized growth,"locus YCL011C, strain gbp2, active compounds read low",1.01
same,normalized growth,"locus YCL016C, strain dcc1, active compounds read low",1.03
same,normalized growth,"locus YCL029C, strain bik1, active compounds read low",1.01
same,normalized growth,"locus YCL069W, strain vba3, active compounds read low",1.02
same,normalized growth,"locus YCR088W, strain abp1, active compounds read low",1.01
same,normalized growth,"locus YDL005C, strain med2, active compounds read low",1.03
same,normalized growth,"locus YDL035C, strain GPR1, active compounds read low",1.01
same,normalized growth,"locus YDL040C, strain nat1, active compounds read low",1.01
same,normalized growth,"locus YDL074C, strain BRE1, active compounds read low",1.06
same,normalized growth,"locus YDL101C, strain DUN1, active compounds read low",1.02
same,normalized growth,"locus YDL134C, strain PPH21, active compounds read low",1.04
same,normalized growth,"locus YDL185W, strain tfp1, active compounds read low",1.02
same,normalized growth,"locus YDR001C, strain nth1, active compounds read low",1.01
same,normalized growth,"locus YDR069C, strain doa4, active compounds read low",1.05
same,normalized growth,"locus YDR101C, strain arx1, active compounds read low",0.991
same,normalized growth,"locus YDR137W, strain rgp1, active compounds read low",1.07
same,normalized growth,"locus YDR150W, strain NUM1, active compounds read low",1.01
same,normalized growth,"locus YDR159W, strain sac3, active compounds read low",1.04
same,normalized growth,"locus YDR162C, strain NBP2, active compounds read low",1.05
same,normalized growth,"locus YDR195W, strain ref2",0.987
same,normalized growth,"locus YDR297W, strain sur2, active compounds read low",1
same,normalized growth,"locus YDR318W, strain mcm21, active compounds read low",1.02
same,normalized growth,"locus YDR334W, strain swr1, active compounds read low",1.03
same,normalized growth,"locus YDR335W, strain msn5, active compounds read low",1.02
same,normalized growth,"locus YDR388W, active compounds read low",1.02
same,normalized growth,"locus YDR392W, strain spt3, active compounds read low",1.03
same,normalized growth,"locus YDR502C, strain sam2, active compounds read low",1.02
same,normalized growth,"locus YEL003W, strain gim4, active compounds read low",1.02
same,normalized growth,"locus YEL037C, strain rad23, active compounds read low",1.01
same,normalized growth,"locus YEL061C, strain CIN8 (second series), active compounds read low",1
same,normalized growth,"locus YER015W, strain faa2, active compounds read low",1.01
same,normalized growth,"locus YER016W, strain bim1, active compounds read low",1.03
same,normalized growth,"locus YER110C, active compounds read low",1.02
same,normalized growth,"locus YER111C, strain swi4, active compounds read low",1.01
same,normalized growth,"locus YER155C, strain BEM2 (second series), active compounds read low",1.02
same,normalized growth,"locus YER155C, strain BEM2, active compounds read low",1.01
same,normalized growth,"locus YER167W, strain BCK2, active compounds read low",1.01
same,normalized growth,"locus YFR010W, strain ubp6, active compounds read low",1.01
same,normalized growth,"locus YGL078C, strain dbp3, active compounds read low",1.04
same,normalized growth,"locus YGL086W, strain mad1, active compounds read low",1.03
same,normalized growth,"locus YGL167C, strain pmr1, active compounds read low",1.03
same,normalized growth,"locus YGL173C, strain kem1, active compounds read low",1.02
same,normalized growth,"locus YGL227W, strain vid30, active compounds read low",1.01
same,normalized growth,"locus YGL240W, strain doc1, active compounds read low",1.03
same,normalized growth,"locus YGL248W, strain PDE1, active compounds read low",1.02
same,normalized growth,"locus YGL253W, strain hxk2, active compounds read low",1.01
same,normalized growth,"locus YGR135W, strain pre9, active compounds read low",1.02
same,normalized growth,"locus YGR229C, strain SMI1, active compounds read low",1.05
same,normalized growth,"locus YGR252W, strain gcn5, active compounds read low",0.944
same,normalized growth,"locus YHR013C, strain ard1, active compounds read low",1.04
same,normalized growth,"locus YHR027C, strain rpn1, active compounds read low",1.02
same,normalized growth,"locus YHR030C, strain SLT2, active compounds read low",1.01 and 1.02
same,normalized growth,"locus YHR079C, strain IRE1 (second series), active compounds read low",1.01
same,normalized growth,"locus YHR079C, strain IRE1, active compounds read low",1.05
same,normalized growth,"locus YHR094C, strain hxt1, active compounds read low",1.01
same,normalized growth,"locus YHR129C, strain ARP1, active compounds read low",1.01
same,normalized growth,"locus YHR142W, strain chs7, active compounds read low",1.02
same,normalized growth,"locus YHR200W, strain rpn10, active compounds read low",1.01
same,normalized growth,"locus YIL066C, strain RNR3, active compounds read low",1.03
same,normalized growth,"locus YIL073C, strain SPO22, active compounds read low",1.05
same,normalized growth,"locus YIL125W, strain kgd1, active compounds read low",1.01
same,normalized growth,"locus YJL092W, strain hpr5, active compounds read low",1.02
same,normalized growth,"locus YJL095W, strain BCK1 (second series), active compounds read low",1.03
same,normalized growth,"locus YJL095W, strain BCK1, active compounds read low",1.05 and 1.02
same,normalized growth,"locus YJL115W, strain asf1, active compounds read low",1.01
same,normalized growth,"locus YJL129C, strain trk1, active compounds read low",1.04
same,normalized growth,"locus YJL134W, strain LCB3, active compounds read low",1.01
same,normalized growth,"locus YJL154C, strain vps35, active compounds read low",1.01
same,normalized growth,"locus YJL164C, strain tpk1, active compounds read low",1.02
same,normalized growth,"locus YJL166W, strain qcr8, active compounds read low",1.02
same,normalized growth,"locus YJL168C, strain set2, active compounds read low",1.02
same,normalized growth,"locus YJL187C, strain SWE1 (second series), active compounds read low",1.04
same,normalized growth,"locus YJR043C, strain POL32, active compounds read low",1
same,normalized growth,"locus YJR066W, strain TOR1, active compounds read low",0.982
same,normalized growth,"locus YKL009W, strain mrt4, active compounds read low",1.45 [resistant] (active)
same,normalized growth,"locus YKL068W, active compounds read low",1.21 [resistant] (active)
same,normalized growth,"locus YKL085W, strain MDH1 (second series), active compounds read low",1.09 [resistant] (active)
same,normalized growth,"locus YKL085W, strain MDH1, active compounds read low",1.09 [resistant] (active)
same,normalized growth,"locus YKL160W, strain elf1, active compounds read low",1.02
same,normalized growth,"locus YKL190W, strain CNB1, active compounds read low",1.02
same,normalized growth,"locus YKR001C, strain vps1, active compounds read low",0.993
same,normalized growth,"locus YKR026C, strain gcn3, active compounds read low",1.02
same,normalized growth,"locus YKR091W, strain srl3, active compounds read low",1.02
same,normalized growth,"locus YLL001W, strain dnm1, active compounds read low",1.01
same,normalized growth,"locus YLL026W, active compounds read low",1.02
same,normalized growth,"locus YLL041C, strain sdh2, active compounds read low",1.02
same,normalized growth,"locus YLR027C, strain aat2, active compounds read low",1.01
same,normalized growth,"locus YLR039C, strain RIC1, active compounds read low",1.11
same,normalized growth,"locus YLR058C, strain SHM2, active compounds read low",1.02
same,normalized growth,"locus YLR102C, strain apc9, active compounds read low",1.02
same,normalized growth,"locus YLR113W, strain HOG1, active compounds read low",0.951
same,normalized growth,"locus YLR221C, strain rsa3, active compounds read low",1
same,normalized growth,"locus YLR258W, strain gsy2, active compounds read low",1.01
same,normalized growth,"locus YLR262C, strain YPT6 (second series), active compounds read low",0.984
same,normalized growth,"locus YLR262C, strain YPT6, active compounds read low",1.1
same,normalized growth,"locus YLR268W, strain sec22, active compounds read low",0.986
same,normalized growth,"locus YLR320W, strain mms22, active compounds read low",1.01
same,normalized growth,"locus YLR342W, strain FKS1 (second series), active compounds read low",0.964
same,normalized growth,"locus YLR342W, strain FKS1, active compounds read low",1.01
same,normalized growth,"locus YLR357W, strain rsc2, active compounds read low",1.03
same,normalized growth,"locus YLR370C, strain arc18, active compounds read low",1
same,normalized growth,"locus YLR371W, strain rom2, active compounds read low",0.992
same,normalized growth,"locus YLR384C, strain iki3, active compounds read low",1.02
same,normalized growth,"locus YLR418C, strain cdc73, active compounds read low",1.09
same,normalized growth,"locus YML016C, strain PPZ1, active compounds read low",1.01
same,normalized growth,"locus YML032C, strain rad52, active compounds read low",0.991
same,normalized growth,"locus YML120C, strain ndi1, active compounds read low",1.01
same,normalized growth,"locus YML124C, strain tub3, active compounds read low",1.01
same,normalized growth,"locus YMR058W, strain fet3, active compounds read low",1.02
same,normalized growth,"locus YMR078C, strain ctf18, active compounds read low",1.02
same,normalized growth,"locus YMR125W, strain sto1, active compounds read low",1.04
same,normalized growth,"locus YMR129W, active compounds read low",1.01
same,normalized growth,"locus YMR205C, strain PFK2, active compounds read low",1.03
same,normalized growth,"locus YMR223W, strain ubp8, active compounds read low",1.02
same,normalized growth,"locus YMR231W, strain pep5, active compounds read low",1.02
same,normalized growth,"locus YMR307W, strain GAS1, active compounds read low",0.976
same,normalized growth,"locus YNL067W, strain RPL9B, active compounds read low",1.05
same,normalized growth,"locus YNL071W, strain lat1, active compounds read low",1
same,normalized growth,"locus YNL128W, strain TEP1, active compounds read low",1.03
same,normalized growth,"locus YNL183C, strain NPR1, active compounds read low",0.994
same,normalized growth,"locus YNL209W, strain ssb2, active compounds read low",1.01
same,normalized growth,"locus YNL233W, strain BNI4, active compounds read low",1.03
same,normalized growth,"locus YNL248C, strain rpa49, active compounds read low",1.01
same,normalized growth,"locus YNL250W, strain rad50, active compounds read low",1.04
same,normalized growth,"locus YNL271C, strain bni1, active compounds read low",1.03
same,normalized growth,"locus YNL298W, strain CLA4, active compounds read low",1.07
same,normalized growth,"locus YNL307C, strain MCK1, active compounds read low",1.03
same,normalized growth,"locus YNL322C, strain KRE1 (second series), active compounds read low",1.04
same,normalized growth,"locus YNR049C, strain mso1, active compounds read low",1.02
same,normalized growth,"locus YNR052C, strain pop2, active compounds read low",1.03
same,normalized growth,"locus YOL012C, strain htz1",1.33
same,normalized growth,"locus YOL147C, strain pex11, active compounds read low",1
same,normalized growth,"locus YOR001W, strain rrp6, active compounds read low",1.02
same,normalized growth,"locus YOR061W, strain CKA2, active compounds read low",1.02
same,normalized growth,"locus YOR069W, strain VPS5, active compounds read low",1.02
same,normalized growth,"locus YOR070C, strain gyp1, active compounds read low",1.03
same,normalized growth,"locus YOR080W, strain dia2, active compounds read low",1.01
same,normalized growth,"locus YOR083W, strain WHI5, active compounds read low",1.02
same,normalized growth,"locus YOR106W, strain vam3, active compounds read low",1.03
same,normalized growth,"locus YOR136W, strain idh2, active compounds read low",1.01
same,normalized growth,"locus YOR144C, strain elg1, active compounds read low",1.01
same,normalized growth,"locus YOR184W, strain ser1, active compounds read low",1.03
same,normalized growth,"locus YOR231W, strain MKK1, active compounds read low",0.997
same,normalized growth,"locus YOR265W, strain rbl2, active compounds read low",1.02
same,normalized growth,"locus YOR270C, strain vph1, active compounds read low",0.997
same,normalized growth,"locus YOR290C, strain snf2, active compounds read low",1.02
same,normalized growth,"locus YOR316C, strain cot1, active compounds read low",1.01
same,normalized growth,"locus YPL051W, strain arl3, active compounds read low",1
same,normalized growth,"locus YPL078C, strain atp4, active compounds read low",1.04
same,normalized growth,"locus YPL106C, strain sse1, active compounds read low",1.03
same,normalized growth,"locus YPL240C, strain hsp82, active compounds read low",1.01
same,normalized growth,"locus YPL256C, strain CLN2, active compounds read low",1.05
same,normalized growth,"locus YPR119W, strain clb2, active compounds read low",1.01
same,normalized growth,"locus YPR141C, strain kar3, active compounds read low",1.02
same,normalized growth,"locus YPR163C, strain tif3, active compounds read low",1.02
same,normalized growth,"locus YPR167C, strain met16, active compounds read low",1.03
same,normalized growth,"strain wtn01, active compounds read low",1
